Each structure is given as a SMILES string. “And” between values parts separate entries of the source, which are not always exact repeats. Equal values may be shown once. Compounds without any hit were thinned out: in the full panel of roughly 83,000, 20% have a hit.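 Results are percent growth after 48 hours of single-concentration exposure. 100 means growth as in untreated cells, lower positive values show inhibition; negative values down to -100 show cell death.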 The source made the active and inactive calls. The calls were made as follows: active = growth percent below 10; inactive = the rest.

The subject of the test is MDA-MB-468 breast. In words: NCI-60 one-dose screen, 48 h (100 = growth as untreated, 0 = no growth, -100 = all killed). The note with it: 10 µM unless noted.
`CN(C)C(=O)Oc1cccc([N+](C)(C)C)c1`: the growth is 102% (inactive).
For the compound `CC(=O)NC(CCc1ccc(Cl)c(Cl)c1)c1cccc(O)c(=O)c1` (stereo not given), the growth is -31.6% (active).
`O=P([O-])(O)OP(=O)([O-])O.[NH-][C@H]1CCCC[C@@H]1[NH-].[OH-].[OH-].[Pt+4]`: the growth is 102% (inactive).
Consider `COc1ccc(-c2cc(-c3ccc(OC)c(OC)c3)nc(SCCCCCC(=O)NO)n2)cc1`, for which the growth was 54.8% (inactive).
With `CCOC(=O)C1=C(C)n2nc(CC#N)c(C#N)c2NC1c1ccc(Cl)cc1` (stereo not given), the growth is 117% (inactive).
In the case of `C[C@@H](CO)[C@@H]1CC[C@]2(C(=O)N3CCN(C)CC3)CC[C@]3(C)[C@H](CC[C@@H]4[C@@]5(C)CC[C@H](O)C(C)(C)[C@@H]5CC[C@]43C)[C@@H]12` it was 61% (inactive).
In the case of `COc1ccc2nc3ccccc3c(NCCNCC(C)O)c2c1` (stereo not given) it was -24.6% (active).
Regarding `O=C1NC(=S)NC(=O)C1=Cc1cn(Cc2ccccn2)c2ccccc12`, the growth is -40.6% (active).
In the case of `CCN1C(=O)N(c2ccccc2)C2NC(=S)N(/N=C/C=C/c3ccccc3)C21` (stereo not given) it was 5.41% (active); in that of `CCOC(=O)c1ccc2[nH]c(-c3ccccc3)cc(=O)c2c1`, 105% (inactive).
Next, `O=C1NC(=Nc2ccc(O)cc2)S/C1=C\c1cccc(Cl)c1`: 44.5% (inactive); `C=CCN1C(=O)c2ccccc2C1=O`: 107% (inactive).
Next, `COc1ccc(C2=NN(C=O)C(c3ccc(Oc4nc5c(c(=O)n(C)c(=O)n5C)n4C)c(OC)c3)C2)cc1` (stereo not given): 73.6% (inactive); `CSc1nc(C)c([N+](=O)[O-])c(N)n1`: 106% (inactive); `Cc1ccc(-c2nc(N3CCCNCC3)c3oc(-c4ccccc4)nc3n2)cc1`: -76.2% (active).
Turning to `Nc1nc(N)c2cc(S(=O)(=O)c3ccccc3)ccc2n1`, the growth was 49.9% (inactive) and 57.7% (inactive).
Take `O=C(O)/C=C/c1ccc2c(c1)CCC2`: the growth is 104% (inactive).
On to `C=C1C(=O)O[C@H]2[C@H]1CC/C(COC(=O)CCSSCCC(=O)OC/C1=C/CC[C@@]3(C)O[C@H]3[C@H]3OC(=O)C(=C)[C@@H]3CC1)=C\CC[C@@]1(C)O[C@@H]21`, for which the growth was -54% (active).
Regarding `COc1ccc(-c2cc(/C=C/C(=O)c3cc(OC)c(OC)c(OC)c3)[nH]n2)cc1OC`, the growth is -63.8% (active).
In the case of `Cc1ccc(/C=C(\C#N)c2cc3ccccc3[nH]2)cc1` it was 43.2% (inactive); in that of `C=CCc1cc(OC)c(O)c(OC)c1`, 112% (inactive); in that of `COc1cc(NC(C)CCCN)c2ncccc2c1Sc1ccc(Cl)cc1` (stereo not given), -2.79% (active).
For `CCOC(=O)c1cc(/C(=N\O)c2cc(OC)c(OC)c(OC)c2)n2cc(C)cc(C)c12`, the growth was 15.8% (inactive).
In the case of `Cc1cccc(Oc2ccc(Nc3ncnc4ccc(NC(=O)CNCCO)cc34)cc2Cl)c1` it was -21.9% (active); in that of `O=C(O)/C=C/C(=O)Nc1cccc(Cn2nnc3cc(Cl)c(Cl)cc32)c1`, 94.2% (inactive); in that of `CC(=O)NC(N)=S`, 109% (inactive).
Consider `S=C(Nc1ccccc1)N1CCCCC1`, for which the growth was 90.3% (inactive).
Take `O=NN(CCCl)C(=O)Nc1ccc(NC(=O)N(CCCl)N=O)cc1`: the growth was 96.4% (inactive).
Regarding `COc1cccc(C2CC(=O)Nc3cc4c(cc32)CCC4)c1OC` (stereo not given), the growth was -2.82% (active).
For `CNC(=O)c1c(C)oc2cc(Oc3ncnc4cc(OC)c(OC)cc34)ccc12`, the growth is 106% (inactive).
Next, `CN(C)c1nc(-c2ccco2)n2nc(-c3ccc(Cl)cc3)cc2n1`: 78.3% (inactive).
Regarding `Cc1cc(C(=O)/C=C/c2ccc[nH]2)ccc1-n1ccc(C(F)(F)F)n1`, the growth is 90.2% (inactive).
On to `CCCN(CCC)C(=O)[C@H](CC)[C@@H]1CC[C@@H](C)[C@@H]([C@H](C)[C@@H](O)[C@@H](C)C(=O)[C@H](CC)C2O[C@]3(C=C[C@@H](O)[C@]4(CC[C@@](C)([C@H]5CC[C@](O)(CC)[C@H](C)O5)O4)O3)[C@H](C)C[C@@H]2C)O1` (stereo not given in full), for which the growth is -24.6% (active).
Next, `Nc1ccc2cc3ccc(N)cc3nc2c1`: 112% (inactive) and -42% (active); `Clc1cccc(Cl)c1Cn1c(-c2cncs2)nc2ccccc21`: 52.6% (inactive).
With `CCOC(=O)/C(=C/c1ccccc1)C(=O)c1ccccc1`, the growth is 85.6% (inactive).
Regarding `CC(C)CCNCC(C)(C)O`, the growth is 112% (inactive).
As for `CCCCCCCCCCOC(c1ccccc1)c1ccccc1`, the growth is 92.1% (inactive).
`COc1ccc(/C=N/NC(=O)CSc2nc(-c3cnccn3)cc(-c3cccs3)c2C#N)cc1OC`: the growth was 65.3% (inactive).
In the case of `COc1cc(C2=NN(C=O)C(c3cccc(Nc4ccnc5cc(Cl)ccc45)c3)C2)cc(OC)c1OC` (stereo not given) it was 59.2% (inactive).

(Values after PubChem BioAssay (NCI).)
